This is a sample that favours compounds with a hit; in the whole collection about 0.85% have one here.
TDP1 block: qHTS Assay for Inhibitors of Tyrosyl-DNA Phosphodiesterase (TDP1) | Tyrosyl-DNA phosphodiesterase 1 (Homo sapiens), Q9NUW8 | recombinant TDP1, AlphaScreen DNA substrate cleavage | Potency, µM (titrated, usually from 130 µM), actives largely listed as inhibitors | 350,000 compounds, 0.28% hits | AID 485290, 2010; further: nearly all actives have a fitted effect of over 40% in size
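Recombinant E. coli-expressed Tdp1 (1 nM) preincubated with compound 15 min at RT, then 5'-biotin/3'-phosphotyrosine-FITC DNA substrate (15 nM) added for 5 min. AlphaScreen beads (10 ug/ml) added, 10 min RT; tyrosine-FITC cleavage read as signal loss.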
RECQ1 inh-1: qHTS Assay for Inhibitors of RecQ-Like Dna Helicase 1 (RECQ1) | RECQ1 DNA unwinding, red fluorescence kinetic read | Potency, µM (doses to about 57.3 µM), most hits filed as inhibitors | 240,000 compounds, 0.54% hits | AID 2549, 2010; further: nearly all actives have a fitted effect of over 30% in size
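50 nM RECQ1T1 preincubated 15 min with compound in Tris pH 8.0 buffer with MgCl2, DTT, Tween-20 and 2.5 ug/ml poly(dI-dC); started with 200 nM TAMRA/BHQ-2 forked duplex and 2 mM ATP. Unwinding read as fluorescence (525/598 nm), two reads 2 h apart.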
BLM inh: qHTS Assay for Inhibitors of Bloom's syndrome helicase (BLM) | RecQ-like DNA helicase BLM (Homo sapiens), P54132 | recombinant BLM DNA unwinding, fluorescence dequenching | Potency, µM (doses to about 56.1 µM), hits mostly inhibitors | 350,000 compounds, 0.2% hits; further: nearly all actives have a fitted effect of over 35% in size
GLS inh: qHTS for Inhibitors of Glutaminase (GLS). Glutaminase kidney isoform, mitochondrial (Homo sapiens), O94925. GLS enzymatic activity, qHTS titration. AID 624170, 2012. Potency, µM (top dose mostly 45.5 µM), usual class: inhibitors. 410,000 compounds, 0.21% hits
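Two-point fluorescence kinetic (t0, 30 min RT) for hKGA; glutamate detected via glutamate oxidase–HRP–Amplex Red. Substrate: 1 mM L-glutamine solution; buffer 45 mM KH2PO4, pH 8.2.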
Tb PGK inh: qHTS Assay to Find Inhibitors of Phosphoglycerate Kinase; 380,000 compounds, 0.043% hits; Phosphoglycerate kinase, glycosomal (Trypanosoma brucei brucei), P07378; PGK/GAPDH coupled, Kinase-Glo luminescence, 60 min; Potency, µM (doses to about 57.5 µM), hits mostly inhibitors; further: nearly all actives have a fitted effect of over 60% in size
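Recombinant glycosomal PGK reaction used 1,3-bisphosphoglycerate generated in-well by GAPDH (100nM final) in 100mM TEA pH 7.6, 5mM MgCl2, 0.01% Tween-20. After 60 minutes at room temperature, ATP was read by Kinase-Glo Plus luminescence end-point.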
APE1 inh: qHTS Assay for Inhibitors of the Human Apurinic/apyrimidinic Endonuclease 1 (APE1) | recombinant APE1, TAMRA/BHQ-2 abasic DNA cleavage fluorescence | Potency, µM (titrated, usually from 65.8 µM), most hits filed as inhibitors | 350,000 compounds, 0.35% hits; further: nearly all actives have a fitted effect of over 55% in size
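Step 1: APE1 (0.75 nM) with compound, 15 min RT. Step 2: add 50 nM fluorophore/quencher THF duplex. Step 3: three fluorescence reads 60 s apart (525/598 nm); read 3 minus read 1 = reaction progress.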
RECQ1 conf: Confirmation qHTS Assay for Inhibitors of RecQ-Like Dna Helicase 1 (RECQ1). shares compounds with RECQ1 inh-1. RECQ1 helicase DNA unwinding, fluorescence. Potency, µM (series often up to 229 µM), hits mostly inhibitors. 610 compounds, 28% hits. AID 2708, 2010; further: nearly all actives have a fitted effect of over 45% in size
RECQ1 ADP FP: Counterscreen for RECQ1 Inhibitors: ADP Fluorescence Polarization Displacement Assay; shares compounds with RECQ1 inh-1; ADP fluorescence polarization displacement counterscreen; Potency, µM (highest dose often 228 µM), actives largely listed as inhibitors; 530 compounds, 27% hits; AID 2711, 2010; further: nearly all actives have a fitted effect of over 45% in size
RECQ1 inh-2: Confirmation qHTS Assay for Inhibitors of RecQ-Like Dna Helicase 1 (RECQ1) - Round 2 Cherry Picks; 1,100 compounds, 15% hits; shares compounds with RECQ1 inh-1; Potency, µM (highest dose often 119 µM), hits mostly inhibitors; recombinant RECQ1 DNA unwinding, red fluorescence; further: nearly all actives have a fitted effect of over 50% in size
Each line names hits and unclear results; the compound was inactive in the other large screens (follow-up assays come after a bar, where shown). The call rests on the fitted dose curve; in most records, active means well fitted curve in the direction sought with a large enough effect; inconclusive means small, poorly fitted or top-dose-only effect, or another doubt; inactive means no such curve, though single readings can be large; an effect the other way counts as inactive or inconclusive.

CC(C)OC(=O)c1cn(Cc2c(F)cccc2F)c2sc(-c3ccc(NC(=O)C(C)C)cc3)c(CN(C)Cc3ccccc3)c2c1=O	none (no result: GLS inh, Tb PGK inh)
Cn1c(N)c(C(=O)COC(=O)CC(NC(=O)c2ccccc2Cl)c2ccccc2)c(=O)n(C)c1=O (configuration not stated)	none | RECQ1 conf inactive | RECQ1 ADP FP inactive
CC(C)=CCC[C@](C)(O)C1CC[C@]2(C)[C@@H]1CC[C@@H]1[C@@]3(C)CCC(=O)C(C)(C)[C@@H]3CC[C@]12C (some centres not stated)	none (no result: GLS inh, Tb PGK inh)
CSCC[C@H](NC(=O)[C@H](CO)NC(=O)[C@H](Cc1ccc(O)cc1)NC(=O)[C@@H](N)CO)C(=O)N[C@@H](CCC(=O)O)C(=O)N[C@@H](Cc1cnc[nH]1)C(=O)N[C@@H](Cc1ccccc1)C(=O)N[C@@H](CCCNC(=N)N)C(=O)N[C@@H](Cc1c[nH]c2ccccc12)C(=O)NCC(=O)N[C@@H](CCCCN)C(=O)N1CCC[C@H]1C(=O)N[C@H](C(=O)NCC(=O)N[C@@H](CCCCN)C(=O)N[C@@H](CCCCN)C(=O)N[C@@H](CCCNC(=N)N)C(=O)N[C@@H](CCCNC(=N)N)C(=O)N1CCC[C@H]1C(=O)N[C@H](C(=O)N[C@@H](CCCCN)C(=O)N[C@H](C(=O)N[C@@H](Cc1ccc(O)cc1)C(=O)N1CCC[C@H]1C(=O)O)C(C)C)C(C)C)C(C)C	none (no result: BLM inh, GLS inh, Tb PGK inh)
COc1cccc(/C=C2\CC(C)Cc3c2nc2ccccc2c3C(=O)O)c1OC (configuration not stated)	none (no result: RECQ1 inh-1)
Cc1cc(NC(=O)CCSc2ccccc2)ccc1Br	RECQ1 inh-1 3.55µM | RECQ1 inh-2 inactive
CCn1c2cc(C)sc2c2cnn(Cc3ccccc3F)c(=O)c21	none (no result: RECQ1 inh-1, BLM inh, GLS inh, Tb PGK inh, APE1 inh)
CN(C)C(=O)CCSC(SCCC(=O)O)c1cccc(/C=C/c2ccc3ccc(Cl)cc3n2)c1 (configuration not stated)	none (no result: RECQ1 inh-1, Tb PGK inh, APE1 inh)
CCCN1C(=O)/C(=C/c2ccco2)SC1=Nc1ccc(OC)cc1	RECQ1 inh-1 25.1µM, APE1 inh inconclusive | RECQ1 inh-2 inactive
COc1ccc(NS(=O)(=O)c2cc(N)ccc2N2CCOCC2)cc1	none (no result: TDP1 block, RECQ1 inh-1)
CCCN=C1N/C(=C\c2ccco2)C(=O)N1c1ccccc1	none
O=C(O)CCC(=O)N1CCc2cc(S(=O)(=O)NCc3cccs3)ccc21	none | RECQ1 conf inactive | RECQ1 ADP FP inactive
COc1ccc2[nH]c(=O)c(CN(Cc3ccco3)Cc3nnnn3Cc3ccccc3)cc2c1	none
O=C(O)CCC(=O)N1CCc2cc(S(=O)(=O)NCc3ccc(F)cc3)ccc21	none (no result: RECQ1 inh-1, APE1 inh)
CCCCCCCCCc1ccc(OCCOCCO)cc1	none (no result: TDP1 block, RECQ1 inh-1, BLM inh, GLS inh, Tb PGK inh)
N#CC(Cc1ccc(O)c(O)c1)C(=O)N1CCc2ccccc21 (configuration not stated)	none (no result: BLM inh, GLS inh, Tb PGK inh)
COc1ccc(N(CC(=O)N2c3ccccc3CC2C)S(=O)(=O)c2c(C)noc2C)cc1 (configuration not stated)	RECQ1 inh-1 inconclusive | RECQ1 inh-2 inactive

Screening data as filed in PubChem.
